{
  "source": "PubChem BioAssay (NCI)",
  "note": "Compounds without any hit were thinned out: in the full panel of roughly 83,000, 20% have a hit.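 Method: cells in 96-well plates; compound added at one concentration; 48 h incubation; percent growth measured; values under 10 scored active.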 Values without a mark were called inactive. Active and inactive are the calls of the source.",
  "data": [
    {"tested_on": "HCC-2998 colon", "assay": "NCI-60 one-dose screen, 48 h (100 = growth as untreated, 0 = no growth, -100 = all killed)", "conditions": "10 µM", "experimental": "Growth inhibition of the HCC-2998 human tumor cell line is measured as a screen for anti-cancer activity. Cells are grown in 96 well plates and exposed to the test compound for 48 hours. Compounds are tested at a single concentration, which is 10^-5 M for most compounds. The reported endpoint is percent growth (GI% or GIPRCNT), where numbers from 0 - 100% represent growth inhibition, and numbers from -100% - 0 represent cell death. For example, a value of 40 represents 60% growth inhibition. A value of 0 means no net growth occurred over the course of the experiment. A value of -40 indicates 40% of cells at the beginning of the experiment died by the end of the experiment. A value of -100 means all cells are dead at the end of the experiment.\nNCI-60 Human Tumor Cell Lines Screen was performed using the standard one-dose NCI protocol, which is described in more detail at https://dtp.cancer.gov/discovery_development/nci-60/default.htm.\nCompounds with GIPRCNT values below 10 were considered active. Activity score was based on GIPRCNT using the following formula: […]\nScore is 0 for GIPRCNT values of 100 or above, 50 for GIPRCNT values of 0, and 100 for GIPRCNT values of -100.", "values": [
      {"smiles": "Cc1cc(C(=O)NOCCO)c(Nc2ccc(I)cc2F)n(C)c1=O", "growth": "-16.6% (active)"},
      {"smiles": "Clc1ccc2c(NCCNc3nc(N4CCCC4)nc4ccccc34)ccnc2c1", "growth": "7.18% (active)"},
      {"smiles": "Cc1ccc(-c2nc3ccc(Cl)cn3c2NC2CCCCC2)o1", "growth": "102%"},
      {"smiles": "COC(=O)[C@]12CC[C@@H](C)[C@H](C)[C@@H]1C1=CC[C@@H]3[C@@]4(C)C(c5cnco5)=C[C@@](C)(CO)C4=CC[C@@]3(C)[C@]1(C)CC2", "growth": "45.5%"},
      {"smiles": "COc1ccc(-c2cnc(-c3ccc(Cl)cc3)[nH]2)cc1OC", "growth": "112%"},
      {"smiles": "Cc1cc(C)n(CC(=O)Nc2ccc(-c3nc4ccccc4s3)cc2)n1", "growth": "92.9%"},
      {"smiles": "COCCN1CCN(Cc2ccc(-c3n[nH]c4c3C(=O)c3c(NC(=O)NN5CCOCC5)cccc3-4)cc2)CC1", "growth": "-35.8% (active)"},
      {"smiles": "CS(=O)(=O)N1CCN(Cc2cc3nc(-c4cccc5[nH]ncc45)nc(N4CCOCC4)c3s2)CC1", "growth": "22.8%"},
      {"smiles": "O=C(Cn1c(=O)ccn(CCCCCCCCOc2ccc(Br)cc2)c1=O)Nc1ccc(Oc2ccc(Cl)cc2)cc1", "growth": "75.5%"},
      {"smiles": "COC(=O)[C@]12CC[C@@H](C)[C@H](C)[C@@H]1C1=CC[C@@H]3[C@@]4(C)C(C=O)=C[C@@](C)(COS(C)(=O)=O)C4=CC[C@@]3(C)[C@]1(C)CC2", "growth": "-83.5% (active)"},
      {"smiles": "O=C(Cc1ccc(/C=C/C(=O)c2ncc[nH]2)cc1)Nc1ccc(S(F)(F)(F)(F)F)cc1", "growth": "78.9%"},
      {"smiles": "CC1(/C=N/NC(N)=S)NC(=O)NC1=O", "note": "(stereo not given)", "growth": "118%"},
      {"smiles": "CC1(O)CCC(Nc2cc(-c3ccc(C(F)(F)F)cc3)c(C#N)c3nc4ccccc4n23)CC1", "note": "(stereo not given)", "growth": "86.5%"},
      {"smiles": "Cc1ccc(Nc2nccc(N(C)c3ccc4c(C)n(C)nc4c3)n2)cc1S(N)(=O)=O", "growth": "-5.85% (active)"},
      {"smiles": "CSc1nc2ncnc(SC)c2[nH]1", "growth": "113%"},
      {"smiles": "O=C1C=CC2(NN=C(c3ccccc3)N2c2cccc(Cl)c2)c2cccc(O)c21", "note": "(stereo not given)", "growth": "90.8%"},
      {"smiles": "CCCC(=O)OCC1OC(n2cnc3c(=S)nc[nH]c32)C(OC(=O)CCC)C1OC(=O)CCC", "note": "(stereo not given)", "growth": "2.11% (active)"},
      {"smiles": "COCC(=O)NC/C=C/c1ccc2ncnc(Nc3ccc(Oc4ccc(C)nc4)c(C)c3)c2c1", "growth": "36.6%"},
      {"smiles": "CC[C@H](CO)Nc1nc(NCc2ccccc2)c2ncn(C(C)C)c2n1", "growth": "74.5%"},
      {"smiles": "Cc1cc(C(O)CN(C)C)cc2c1ccc1cc(C(C)C)ccc12", "note": "(stereo not given)", "growth": "-89.1% (active)"},
      {"smiles": "NC1=Nc2ccccc2N(O)N1", "growth": "91.3%"},
      {"smiles": "COc1c(OCCCN2CCOCC2)ccc2c3n(c(=NC(=O)c4cnc(N)nc4)nc12)CCN3", "growth": "-15.7% (active)"},
      {"smiles": "N#CC[C@H](C1CCCC1)n1cc(-c2ncnc3[nH]ccc23)cn1", "growth": "85.8%"},
      {"smiles": "COc1cc(NC2CCC(=O)N2c2ccc(Cl)cc2Cl)cc(OC)c1OC", "note": "(stereo not given)", "growth": "95.7%"},
      {"smiles": "COc1cc(OC)c(/C=C/S(=O)(=O)Cc2ccc(OC)c(NCC(=O)O)c2)c(OC)c1", "growth": "5.81% (active)"},
      {"smiles": "Cc1nc(N)sc1-c1ccnc(Nc2ccc(N3CCOCC3)cc2)n1", "growth": "77.8%"},
      {"smiles": "c1ccc2c(c1)CCN(NCCN1CCCC1)C2", "growth": "95%"},
      {"smiles": "Nc1cc(C(F)(F)F)c(-c2cc(N3CCOCC3)nc(N3CCOCC3)n2)cn1", "growth": "-52.9% (active)"},
      {"smiles": "Cc1nc(Nc2n[nH]c3c2CN(C(=O)N[C@H](CN(C)C)c2ccccc2)C3(C)C)c2sccc2n1", "growth": "-55.1% (active)"},
      {"smiles": "CCc1nc(C(N)=O)c(Nc2ccc(N3CCC(N4CCN(C)CC4)CC3)c(OC)c2)nc1NC1CCOCC1", "growth": "61.4%"},
      {"smiles": "CC(=O)C1=C(C)NC(SCc2nnc(-c3ccc(C)cc3)o2)=NC1c1ccc(F)cc1", "note": "(stereo not given)", "growth": "104%"},
      {"smiles": "COc1cnc2c(c1)C(=O)c1c-2n(CCCN2CCOCC2)c(=O)c2cc(Cl)ccc12", "growth": "53.6%"},
      {"smiles": "CN1CC[C@H](c2c(O)cc(O)c3c(=O)cc(-c4ccccc4Cl)oc23)[C@H](O)C1", "growth": "-21.1% (active)"},
      {"smiles": "O=C(Cc1ccc(-c2ccc(OCCN3CCOCC3)cc2)cn1)NCc1ccccc1", "growth": "8.15% (active)"},
      {"smiles": "C#Cc1cccc(Nc2ncnc3cc4c(cc23)OCCOCCOCCO4)c1", "growth": "97.9%"},
      {"smiles": "CN1CCN(CCOc2cc(OC3CCOCC3)c3c(Nc4c(Cl)ccc5c4OCO5)ncnc3c2)CC1", "growth": "90.7%"},
      {"smiles": "Ic1ccccc1-c1ccccc1", "growth": "114%"},
      {"smiles": "Cc1ccc(N=C2CSc3nnc(-c4csc5c4CCCC5)n3N2)cc1", "growth": "30.3%"},
      {"smiles": "COc1ccc(CCCc2c3[n+](cc4c(OC)c(OC)ccc24)CCc2cc4c(cc2-3)OCO4)cc1", "growth": "74%"},
      {"smiles": "C=CCCCC(=O)CCC(=O)OCC1O[C@@H](O[C@@H]2C(O)[C@@H](OC(C)=O)C(C)O[C@H]2O[C@H](CC=C)CCCCC)C(O)[C@@H](OC(=O)/C(C)=C/C)[C@@H]1OC(=O)/C=C/c1ccccc1", "note": "(stereo not given in full)", "growth": "44.1%"}
    ]}
  ]
}
